Drawing on PMC11062922 (Nature Chemical Biology, 2023), this text covers potency estimated from few doses for eight compounds.

Read-outs that look alike come from different tables or passages of the source.

Common to all, as to parameters: species or system human, MV4-11 + K-562 + COLO205 + SK-N-BE2 + OVCAR-8
One assay concerns LATS1. As to conditions: read-out: apparent Kd, n = 1.
The subject of a further assay is PRKCQ. As to conditions: read-out: apparent Kd, n = 1.
In the next assay the test system is DYRK1A. The following applies: read-out: apparent Kd, compound concentrations: 100 nM and 1000 nM (sheet 'Samples'), n = 1.
The next assay concerns PRKD2. The following applies: read-out: apparent Kd, compound concentrations: 100 nM and 1000 nM (sheet 'Samples'), n = 1.
Another assay relates to PRKD3. The following applies: read-out: apparent Kd, compound concentrations: 100 nM and 1000 nM (sheet 'Samples'), n = 1.
A further assay concerns FER. As to conditions: read-out: apparent Kd, compound concentrations: 100 nM and 1000 nM (sheet 'Samples'), n = 1.
The next assay relates to FLT3. As to conditions: read-out: apparent Kd, compound concentrations: 100 nM and 1000 nM (sheet 'Samples'), n = 1.
A further assay relates to MARK4. As to conditions: read-out: apparent Kd, compound concentrations: 100 nM and 1000 nM (sheet 'Samples'), n = 1.
Another assay deals with MYLK3. The following applies: read-out: apparent Kd, compound concentrations: 100 nM and 1000 nM (sheet 'Samples'), n = 1.
For a further assay, the system named is PIP4K2C. The following applies: read-out: apparent Kd; compound concentrations: 100 nM and 1000 nM (sheet 'Samples'), CATDS: 5.8169442722308101E-3; n = 1.
The test system of another assay is PLK4. The following applies: read-out: apparent Kd, compound concentrations: 100 nM and 1000 nM (sheet 'Samples'), n = 1.
Another assay deals with PRKAA1. As to conditions: read-out: apparent Kd, compound concentrations: 100 nM and 1000 nM (sheet 'Samples'), n = 1.
The subject of the next assay is PTK2B. The following applies: read-out: apparent Kd, compound concentrations: 100 nM and 1000 nM (sheet 'Samples'), n = 1.
In the next assay the test system is PTK2. The following applies: read-out: apparent Kd, compound concentrations: 100 nM and 1000 nM (sheet 'Samples'), n = 1.
A further assay has as its system RPS6KA6. As to conditions: read-out: apparent Kd, compound concentrations: 100 nM and 1000 nM (sheet 'Samples'), n = 1.
The test system of the next assay is STK10. The following applies: read-out: apparent Kd, compound concentrations: 100 nM and 1000 nM (sheet 'Samples'), n = 1.
The next assay relates to CDK7. As to conditions: read-out: apparent Kd, compound concentrations: 100 nM and 1000 nM (sheet 'Samples'), n = 1.
For a further assay, the system named is ERCC2. As to conditions: read-out: apparent Kd, compound concentrations: 100 nM and 1000 nM (sheet 'Samples'), n = 1.
Another assay has as its system PRKCD. As to conditions: read-out: apparent Kd; compound concentrations: 100 nM and 1000 nM (sheet 'Samples'), CATDS: 3.5352355938645099E-3; n = 1.
[1] abbreviates: compound concentrations:100 nM and 1000 nM (sheet 'Samples').

In the case of `CCn1c(-c2nonc2N)nc2c(C#CC(C)(C)O)nc(OCCNC)cc21.Cl` [GSK949675A], the potency estimated from few doses is 401 nM in the assay on LATS1 (setting [1]) and 1680 nM in the assay with PRKCQ (setting [1]).
In the case of `CONC1=NC(=O)/C(=C/c2ccc3ncccc3c2)S1` [RO4613269-000], in the assay on DYRK1A (CATDS: 0.14801064181583801), the potency estimated from few doses was 1100 nM.
`Fc1ccc(-c2c(-c3ccncc3)[nH]c3cccnc23)cc1` [RO1153853-000]: the potency estimated from few doses is 1020 nM in the assay with PRKD2 (CATDS: 5.7434995830704397E-2) and 1420 nM in the assay on PRKD3 (CATDS: 5.1990975037574202E-2).
Consider `COc1ccc(Nc2ncc(C#N)c(Nc3ccccc3C(N)=O)n2)cc1N1CCN(C)CC1.Cl` [GSK1558669A], for which the potency estimated from few doses is 954 nM in the assay on DYRK1A (CATDS: 6.6106373934709103E-3); 137 nM in the assay on FER (CATDS: 1.1172004845485001E-2); 35.1 nM in the assay on FLT3 (CATDS: 2.0604812795468701E-2); 205 nM in the assay on LATS1 (compound concentrations: 100 nM and 1000 nM (sheet 'Samples'), CATDS: 9.7361630406248897E-3); 64.4 nM with MARK4 (CATDS: 1.5249165601859399E-2); 23.1 nM with MYLK3 (CATDS: 2.6075418388892199E-2). For the same compound, the potency estimated from few doses was 2240 nM in the assay on PIP4K2C; 415 nM in the assay with PLK4 (CATDS: 7.9359519159901901E-3); 36.6 nM in the assay on PRKAA1 (CATDS: 2.0149023571651901E-2); 84.5 nM with PTK2B (CATDS: 1.3529380969040701E-2); 9.26 nM in the assay on PTK2 (CATDS: 4.75918589440152E-2); 34.3 nM in the assay on RPS6KA6 (CATDS: 2.0856200348519E-2). In the assay with STK10 (CATDS: 1.0596963300075399E-2), the potency estimated from few doses is 159 nM.
For the compound `CCn1c(-c2nonc2N)nc2c(C#CCN)ncc(OCCCN)c21.O=C(O)C(F)(F)F` [GSK561866B], the potency estimated from few doses in the assay on LATS1 (compound concentrations: 100 nM and 1000 nM (sheet 'Samples'), CATDS: 0.187665654048491) was 38.9 nM.
`CN(c1ccc(NC(=O)N2CCN(CCCN3CCOCC3)CC2)cc1)c1ccnc(Nc2ccc(CS(C)(=O)=O)cc2)n1.Cl` [GW830899A]: the potency estimated from few doses in the assay with CDK7 (CATDS: 3.2126813899460802E-2) was 560 nM; with ERCC2 (CATDS: 3.5571834197337601E-2), 471 nM; in the assay on FER (CATDS: 2.4500715622852599E-2) it was 940 nM; in the assay with FLT3 (CATDS: 9.7213478094733505E-2), 119 nM; in the assay on MARK4 (CATDS: 2.1363637318540001E-2), 1290 nM; with PRKAA1 (CATDS: 2.4895545924416802E-2) it was 909 nM. Further, the potency estimated from few doses is 1020 nM in the assay on PRKCQ (compound concentrations: 100 nM and 1000 nM (sheet 'Samples'), CATDS: 2.35958557762035E-2); 643 nM in the assay on PTK2 (CATDS: 2.9725199889124199E-2).
In the case of `Cn1ncc2c(N)ncnc21` [SKF-18267], the potency estimated from few doses in the assay on CDK7 (CATDS: 5.5514862333248096E-3) is 667 nM; with DYRK1A (CATDS: 3.77369052298554E-3) it was 1560 nM; with FER (CATDS: 5.4218087868892397E-3), 697 nM; with FLT3 (CATDS: 6.0970372773572496E-3), 564 nM; in the assay on LATS1 (compound concentrations: 100 nM and 1000 nM (sheet 'Samples'), CATDS: 3.8471015452543802E-3), 1480 nM; with MARK4 (CATDS: 3.8950662850455102E-3), 1430 nM. Also, the potency estimated from few doses with MYLK3 (CATDS: 3.9686163384318402E-3) was 1360 nM; in the assay on PLK4 (CATDS: 4.9790098691835901E-3), 821 nM; in the assay with PRKCD, 1880 nM; with PRKCQ (compound concentrations: 100 nM and 1000 nM (sheet 'Samples'), CATDS: 3.4517086035176399E-3), 2030 nM; in the assay on PRKD2 (CATDS: 4.0514258518823199E-3), 1290 nM; with PRKD3 (CATDS: 4.0252223893410396E-3), 1320 nM. The potency estimated from few doses in the assay with PTK2B (CATDS: 7.2672167282142302E-3) is 423 nM; with PTK2 (CATDS: 4.9483549300151902E-3) it was 831 nM; in the assay with RPS6KA6 (CATDS: 7.1387563408407901E-3) it was 435 nM; in the assay with STK10 (CATDS: 3.6177977688347301E-3) it was 1760 nM.
As for `Clc1cc(Cl)cc(Nc2ccnc(Nc3cc(Cl)cc(Cl)c3)n2)c1` [GSK175726A], the potency estimated from few doses with CDK7 (CATDS: 1.9330129421886999E-2) is 142 nM; in the assay on ERCC2 (CATDS: 2.00031391959163E-2), 132 nM; with FER (CATDS: 2.0209257750724199E-2), 130 nM; with LATS1 (compound concentrations: 100 nM and 1000 nM (sheet 'Samples'), CATDS: 8.3705854443938306E-3), 1830 nM; with MARK4 (CATDS: 9.0821419541050104E-3), 1200 nM; in the assay with PLK4 (CATDS: 9.9833619636259807E-3) it was 805 nM. The potency estimated from few doses is 183 nM in the assay on PRKAA1 (CATDS: 1.70258179859262E-2); 1870 nM with PRKCQ (compound concentrations: 100 nM and 1000 nM (sheet 'Samples'), CATDS: 8.3428687268584899E-3); 168 nM with PTK2B (CATDS: 1.7764778222698001E-2); 111 nM in the assay on PTK2 (CATDS: 2.2055583015587899E-2); 101 nM in the assay with RPS6KA6 (CATDS: 2.32464475712073E-2); 1710 nM with STK10 (CATDS: 8.4721916216742802E-3).
